Data: the supplement of paper PMC12632987
The full ranking holds about 2,300 sequences; the median of “median log2 fold change of GCK-ALFA target abundance (FLAG IP / Myc IP barcode read proportion)” is about 0.095, and the lowest 2% start at about -0.47. Only a selection was taken, and the lowest values are over-represented in it overall.

B1: LC3A_28_934 (protein)
chain: MTVEERIKKALEEAEKAAKAGEPVVITIKVTSKDTQEEIDKLIKTIKEIAEILKNVKGAAIIVDVDAGVPQERIDKIADTLEEIEKKYPNINAILALDED
B2: LC3A_3_1490 (protein)
chain: REELLERMRAVLEARGASPEQIAEVLEAAERLLELGYEETVETLIELFEANPDLDPLDIVTAVLITLEVAEEEDLSEEELVERAREIFENVREIEALDEN
B3: LC3A_3_1491 (protein)
chain: MEELLERMREVLEARGASEEQIEEVLEAVEELLELGYEETVEELIELFEANPDLDPEQIVTAVLITLEVAEEEDLSEEELVERARRIFEDVAEIEALDEE
B4: LC3A_28_1022 (protein)
chain: SALDEELEALRAEVEAALARGEDVLLEVTIKPTDSLEEVRRKMERVKEIALEASKRGKVDVLIDVEKGVSQEKIDIVMDAAEELEEEDPSVNVIIALEEE
B5: LC3A_141_383 (protein)
chain: MKKEFEMEATKETADEVFKFMEEVEKETLEMIKESGGKPVKMKVKITATNEKTGEVVEKEEEYIVTEENADLVADGIEIEVLSLLDRVGGKVKVKVTLES
B6: LC3A_28_1063 (protein)
chain: SKVEAEIKKALAEAKEAVAAGEEALVTITIDDSDSDEDVEKKLKTMEEIAELTKTLPRTTILVDIDSSRKEEISKKVSEVGDKLEKKYPNVTVIIALSEE
B7: LC3A_147_431 (protein)
chain: YITTVDIDVLTKDAEEEVIKAAKEIEEELKAKGYEVELEIEVEELENGEKYIHIKITVKTETEEEAKEAADYIVDKFEELEEKLKDKILGSIISVEIEEA
B8: LC3A_147_511 (protein)
chain: YEVEVDVDIITKDAEEEVIEEFKEIAEELKKKGYEVELEIEVEELENGITYIHVKITVKTETEEEAKEVANYILDKIDEIEEKLKDKILGSMISVEIIKK
B9: LC3A_free_8_2456 (protein)
chain: SSQKLVDTAVKLLEEMEKELTELAKKEGLSRLDILELELEIGSLIAEVISLVDKSPEEILETTKEGLEEIIELAKELGEEVAKLAEEKSKEIIEELEKLI
B10: LC3A_28_1295 (protein)
chain: SEIEKNLKEALAEAKKAKAEGKQVVITVKVPGDATQEEIELVIKGLEEIAKVLEDVPNQTIIIDVEAGVKQEHIDLLADRAEEIEKKYPNVTVIIALDED
B11: LC3A_28_1058 (protein)
chain: MSIEEQLEKALEEAKEAVKKGEEALVELKINKDSTEEDVEKVLETMKEIAELTKDLPSVSIVVDVDHENKEEVTKKVSELGDELEKKYPNVTVIIALSEE
B12: LC3A_28_1049 (protein)
chain: SPIEEELKRALEEAKEAVARGEEALIRLTIGKDATEEDVEKVLETMEEIAELTKSLPRVDIVVDVDSENKEEVTKKIAEKGEELEKKYPNVTVYIALSEE
B13: LC3A_28_738 (protein)
chain: SAIEKELEKAIKEAKEAAKAKEPKVITITVPGTANEEDIELVIKALEEIAEILKDVKDQAIIIDVDGKLDPELLKKLMDKAEEIEEKYPNVTVIIALDEE
B14: LC3A_free_8_2444 (protein)
chain: STQKLVDEVTELLDEMEERVEEKAKELGLSELDILDLSLLIGSLIAEIISAVDKSIEEIRKIVEEDMEEIIEEARELSEEIAEIVEETKERILELIDEAE
B15: LC3A_28_1082 (protein)
chain: SAVDAQIAAALAALRAAKAAGEEALLTLTLTEDATQEDVDRLIAGLEEIAELARDAARVTVVIDLDGKIPQEHIDRIADAAERIEERVPNVTVIIALDEE
B16: LC3A_free_39_2223 (protein)
chain: SEEEIEKLIKEVAKESGIDYEELKKKIEEIKEVGKLSNEQILEIVKAILEAVKAGADAKEILEEALKLTKELVAAGKSPEEIKEEILELIEDYRNLVPLD
B17: LC3A_3_1370 (protein)
chain: MEEEKAATLAELKAAGKSEETIAAVEKTLDALIEKGYEEAAKTFMELLKELKDLSDEILLAFAEDVLKAVEEEDLSEEELIKFIKEEATIARNEQEIIEL
B18: LC3A_28_1053 (protein)
chain: SAIDKQLEAALAEARAAAAAGEEALITLTIPENATEEDVEKVLATIREIAEITKDLPATTIIVDVDNKNQEEVTKKIDEVGEELAKKYPNVTVIIALSEN
B19: LC3A_28_1052 (protein)
chain: SHIDEQIEKALKEAEEAKAKGEEALIELHIGKDANEEDVEKVLETIEKIAEITKDLPSVTIIVDVDNPNKEEVTKKIDEVGEELAKKYPNVTVIIALSEE

Target: MAP1LC3A, Q9H492
Test: median log2 fold change of GCK-ALFA target abundance (FLAG IP / Myc IP barcode read proportion) (log2 ratio); each designed protein is fused to an ALFA-tag nanobody in HEK293 cells to bring the named protein to FLAG-tagged glucokinase (GCK); Myc marks an untargeted standard; higher = target protein stabilised (more abundant)
Conditions: target protein: 3xFLAG-MCP-GCK-ALFA reporter; HEK293 landing pad (RPLP)
In short: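 The readout is target abundance, the per-binder median log2 ratio of FLAG to Myc barcode read proportions. It came from HEK293 landing-pad cells carrying a recombined ALFA-nanobody-fused binder library, induced with 2 μg mL^−1 doxycycline and transfected with a plasmid for a FLAG-tagged target and a Myc-tagged standard. After 48 h, lysates were immunoprecipitated with anti-FLAG and anti-Myc, and circular RNA barcodes were reverse transcribed, amplified and sequenced. Each barcode needed a proportion of at least 10^−7 in both replicates and each binder at least 3 barcodes per replicate, a pseudocount of 10^−6 was added, and the replicates were pooled.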

Binder | median log2 fold change
B1 | 0.252
B2 | -0.342
B3 | -0.577
B4 | 0.00506
B5 | 0.328
B6 | 0.0338
B7 | 0.117
B8 | -0.745
B9 | -0.163
B10 | 0.184
B11 | -0.699
B12 | 0.00401
B13 | 0.167
B14 | -0.324
B15 | 0.081
B16 | -0.0674
B17 | 0.233
B18 | -0.454
B19 | -0.553
